Assay results: PubChem BioAssay (NCI)
Several values for one entry are separate records, joined by “and”; a condition that tells them apart may be missing. Identical values can stand only once. Compounds without any hit were thinned out: in the full panel of roughly 79,000, 15% have a hit. Activity calls are given as the source filed them. Cut-off read from the data, not from the text of the source: active = growth inhibition above about 70%; inactive = the rest.

Columns and labels:
[1] = NCI Yeast Anticancer Drug Screen. Data for the rad50 strain (AID 155);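 note: 0% = growth of vehicle-only cultures of the same strain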; details: S. cerevisiae rad50 strain growth inhibition, stronger effect = higher value; at 50.0 µM unless noted
In short: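 Vehicle-treated cultures provide the reference for the growth inhibition reported for compound-exposed, repair-deficient yeast.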

[2] = NCI Yeast Anticancer Drug Screen. Data for the mec2-1 strain (AID 157); details: S. cerevisiae mec2-1 strain, stronger effect = higher value; at 50.0 µM unless noted
In short: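 Using mec2-1 yeast: add compound, measure growth, express inhibition versus vehicle-treated cultures.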

[3] = NCI Yeast Anticancer Drug Screen. Data for the sgs1 mgt1 strain (AID 161);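 note: 0% = growth of cultures given vehicle only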; details: S. cerevisiae sgs1 mgt1 strain, stronger effect = higher value; at 50.0 µM unless noted
In short: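 Yeast cells carrying a defined DNA-repair defect were exposed to test compounds. Growth inhibition was measured relative to vehicle-treated controls.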

[4] = NCI Yeast Anticancer Drug Screen. Data for the cln2 rad14 strain (AID 165);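 note: 0% = growth equal to vehicle treated cultures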; details: S. cerevisiae cln2 rad14 strain, stronger effect = higher value; at 50.0 µM unless noted
In short: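 Yeast strain cln2 rad14, bearing defects in cell cycle control and DNA repair, serves as the test system; values reflect growth inhibition compared with vehicle.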

[5] = NCI Yeast Anticancer Drug Screen. Data for the mlh1 rad18 strain (AID 175); details: S. cerevisiae mlh1 rad18 strain growth inhibition, stronger effect = higher value; at 50.0 µM unless noted
In short: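 Steps: expose repair-defective yeast to compound; measure growth; express inhibition against vehicle-treated controls.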

[6] = NCI Yeast Anticancer Drug Screen. Data for the bub3 strain (AID 167); details: S. cerevisiae bub3 mutant strain, stronger effect = higher value; at 50.0 µM unless noted
In short: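 Mutant yeast screening strain plus compound; vehicle-treated cultures serve as the 0% inhibition reference.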

| SMILES | growth inhibition [1] | growth inhibition [2] | growth inhibition [3] | growth inhibition [4] | growth inhibition [5] | growth inhibition [6] |
| --- | --- | --- | --- | --- | --- | --- |
| O=C(CCl)Oc1ccc(C(=O)O)cc1 | -1.1% (inactive) | -3.55% (inactive) | -1.8% (inactive) | -3.65% (inactive) | -6.7% (inactive) |  |
| CC(=O)OC1CCC2(C)C3CCC4(C)C(C(C)CCCC(C)C)CCC4C3C3CC32C1 (stereo unspecified) | 30.6% (inactive) | -21.8% (inactive) | 29.1% (inactive) | 3.95% (inactive) | 0.1% (inactive) |  |
| CC(=O)CCC(C)C1CCC2C3CCC4CCCCC4(C)C3CCC12C (stereo unspecified) | 7.4% (inactive) | -3.05% (inactive) | -7.75% (inactive) | 13.8% (inactive) | -1.8% (inactive) |  |
| Cc1cc(OC(=O)c2c(-c3c(Cl)cccc3Cl)noc2C)n(-c2ccc(NC(=O)c3c(-c4c(Cl)cccc4Cl)noc3C)cc2)n1 | 36.8% (inactive) | 24.8% (inactive) | 19.7% (inactive) | 13% (inactive) | 25.9% (inactive) | 28.1% (inactive) |
| CCCC(=O)CC(=O)C(F)(F)F.CCCC(=O)CC(=O)C(F)(F)F.CCCC(=O)CC(=O)C(F)(F)F.[Er] | 25% (inactive) | 10.8% (inactive) | 44.2% (inactive) | -0.15% (inactive) | 50.1% (inactive) | -5.65% (inactive) |
| O=C1CN2CCC1C/C2=C\c1ccnc2c(Cl)cc(Cl)cc12 (stereo unspecified) | 7.75% (inactive) | -7.55% (inactive) | -0.9% (inactive) | -3.4% (inactive) | 19.2% (inactive) |  |
| CC(=O)Nc1ccc(NCC(=O)Nn2cnc3ccc(S(=O)(=O)Nc4ccc(NC(C)=O)cc4)cc3c2=O)cc1 | 5.55% (inactive) | -18.1% (inactive) | 16.6% (inactive) | 20.9% (inactive) | 6.95% (inactive) |  |
| Cc1ccccc1C(=O)c1ccccc1C | -16.3% (inactive) | -9.95% (inactive) | -7.2% (inactive) | -34% (inactive) | -9.9% (inactive) |  |
| CN(C)C(=S)/N=c1\ssc(=S)n1Cc1ccccn1 | 3.05% (inactive) | -11.9% (inactive) | 1.8% (inactive) | 22.1% (inactive) | -10.9% (inactive) |  |
| Cc1cc(C)c(CC(=O)c2ccccc2)c(C)c1 | 0% (inactive) | -9.5% (inactive) | -1.9% (inactive) | -32% (inactive) | -5% (inactive) |  |
| C=C1C[C@@H](O)C[C@@]2(C)C[C@@H]3OC(=O)C(=C)[C@@H]3C[C@H]12 | -5.9% (inactive) | -3% (inactive) | 16.2% (inactive) | 14.2% (inactive) | 19.9% (inactive) | -16.6% (inactive) |
| CCCN=C(N)C(C)=O | 5.85% (inactive) | -4.9% (inactive) | -11.1% (inactive) | 4.85% (inactive) | 2.1% (inactive) |  |
| COc1ccc(C(=O)N2N=C(C)C(C)(C)C2(C)O)cc1 (stereo unspecified) | -7.05% (inactive) | -23.1% (inactive) | -23.6% (inactive) | 2.5% (inactive) | -1.95% (inactive) |  |
| COc1c2c(cc3c1C(=O)c1c(O)cccc1C3=O)CC(O)CC2 (stereo unspecified) | -14.7% (inactive) | -33.2% (inactive) | -13.4% (inactive) | -10.5% (inactive) | -22.9% (inactive) |  |
| OCCCCC(O)CO (stereo unspecified) | -2.55% (inactive) | -13.7% (inactive) | -1.1% (inactive) | -8.65% (inactive) | -7.3% (inactive) | -18.6% (inactive) |
| CCCOC(=O)CCCC(=O)N(C(C)C)C(C)C | -12.3% (inactive) | -2.7% (inactive) | 12.2% (inactive) | -29.5% (inactive) | 4.65% (inactive) |  |
| NC(=O)CC(NC(=O)CCl)C(=O)O (stereo unspecified) | -12.3% (inactive) and -15% (inactive) | -24.8% (inactive) and -8.15% (inactive) | 2.1% (inactive) | 12.4% (inactive) | -22.4% (inactive) and -16.1% (inactive) | -0.35% (inactive) |
| O=C1NCC2(CCNCC2)N1 | -10.3% (inactive) | 16.7% (inactive) | 6.45% (inactive) | 15.6% (inactive) | -70.6% (inactive) |  |
| COc1ccc(NC(=S)N/N=C(\C)c2ccccn2)cc1 | 81.5% (active) | 91.8% (active) | 94% (active) | 35.4% (inactive) | 84.8% (active) | 80.1% (active) |
| O=C1CN(c2cccc(C(F)(F)F)c2)C(=O)CN1/N=C/c1cccnc1 | -28.4% (inactive) | -5.2% (inactive) | 10.8% (inactive) | -4.35% (inactive) | -8.45% (inactive) |  |

| SMILES | growth inhibition [1] | growth inhibition [2] | growth inhibition [3] | growth inhibition [4] | growth inhibition [5] | growth inhibition [6] |
| --- | --- | --- | --- | --- | --- | --- |
| COc1cccc(/C=C/C(C)=N/NC(N)=O)c1 | 6.5% (inactive) | 0.25% (inactive) | 5.5% (inactive) | -7.1% (inactive) | 8.65% (inactive) |  |
| CC(=O)OC1CCC2(C)C(C1)C(=O)OC1C2CCC2(C)C(C(C)CCCC(C)C)CCC12 (stereo unspecified) | 27.4% (inactive) | 3.55% (inactive) | 2.75% (inactive) | -12.7% (inactive) | 23.4% (inactive) |  |
| CN(C)c1c2ccccc2c(NC=O)c2ccccc12 | 3.45% (inactive) | -14.9% (inactive) | 11.7% (inactive) | 24.6% (inactive) | 9% (inactive) |  |
| C=C1C2CCC3(CCC4C5(C)CCCC4(C=[N+](CCO)C5)C3C2)C1O (stereo unspecified) | -20.7% (inactive) | -22.5% (inactive) | -27.9% (inactive) | 14.1% (inactive) | -28.6% (inactive) |  |
| O=C1OC(Oc2ccccc2)c2cc3c(cc21)OCO3 (stereo unspecified) | 20.4% (inactive) | -6.05% (inactive) | 21.3% (inactive) | 20.6% (inactive) | 29.5% (inactive) | 17.9% (inactive) |
| Cc1ccc(NCC2CC/C(=C\c3ccc(Cl)cc3)C2=O)cc1 (stereo unspecified) | -43.8% (inactive) | -22.8% (inactive) | -33.4% (inactive) |  | -32.3% (inactive) | -10.2% (inactive) |
| O=C(Nc1ccccc1)Nc1ccc2c(c1)oc1ccccc12 | 8.85% (inactive) | 6.7% (inactive) | 9.6% (inactive) |  | 25.6% (inactive) | 10.9% (inactive) |
| CCC(C)C(NC(=O)Cc1ccccc1)C(=O)O (stereo unspecified) | 4.55% (inactive) | -9.45% (inactive) | -4.1% (inactive) |  |  | 8.95% (inactive) |
| O=C(Cc1ccccc1)N/N=C(/c1nc2ccc([N+](=O)[O-])cc2[nH]c1=O)C(O)c1ccccc1Cl (stereo unspecified) | 0.8% (inactive) | 2.6% (inactive) | 6.8% (inactive) |  | 16.1% (inactive) | 5.7% (inactive) |
| COc1ccc(-c2nc(N)c3ncn(C4OC(CO)C(O)C4O)c3n2)cc1 (stereo unspecified) | -13.2% (inactive) | -23.9% (inactive) | -7.15% (inactive) |  | 15.4% (inactive) | -27.1% (inactive) |
| CN(c1ccccc1)c1c(Cl)c(=O)oc2c1ccc1nc(-c3ccccc3)sc12 | 44.6% (inactive) | 24.8% (inactive) | 35.7% (inactive) |  | 32.9% (inactive) | -4.3% (inactive) |
| c1ccc2c(c1)C(=NCCCN1CCCCCCC1)c1cccn1-2 | 23.5% (inactive) | 9.95% (inactive) | 29.1% (inactive) |  | 25.4% (inactive) | 23.1% (inactive) |
| CSCCC(Nc1ccc([N+](=O)[O-])cc1[N+](=O)[O-])C(=O)O (stereo unspecified) | 9.55% (inactive) | 7.25% (inactive) | 34.4% (inactive) |  | -18.1% (inactive) | 17.9% (inactive) |
| O=C1NC(=O)C(Cc2ccccc2)(c2cccnc2)N1 (stereo unspecified) | -28.6% (inactive) | -17.7% (inactive) | -5.65% (inactive) |  | -22.2% (inactive) | -0.65% (inactive) |
| N#C/C(=C/c1ccccc1)c1ccccc1 | 42.5% (inactive) | 12.6% (inactive) | 24.6% (inactive) | 14.5% (inactive) | 24.1% (inactive) |  |
| SCCNCc1ccccc1 | 20.9% (inactive) | -13.1% (inactive) | 6.9% (inactive) |  | 10.2% (inactive) | 6.9% (inactive) |
| COc1ccc(N2C(=O)c3c(c4[nH]c5ccc(OC)cc5c4c4ccc(C(C)(C)C)cc34)C2=O)cc1 | -8.85% (inactive) | -7.95% (inactive) | 4.4% (inactive) |  | 26.6% (inactive) | -2.95% (inactive) |
| Brc1ccc2c(ccc3c2nnc2ncnn23)c1 | 42.5% (inactive) | 22.4% (inactive) | 16.9% (inactive) |  | 42.2% (inactive) | -1.55% (inactive) |
| COC(=O)[C@H](Cc1c[nH]c2ccccc12)NC(=O)OCC1OC(n2cc(C)c(=O)[nH]c2=O)CC1N=[N+]=[N-] (stereo partly specified) | -0.35% (inactive) | -20.4% (inactive) | -3.5% (inactive) |  | -79.5% (inactive) | -13.6% (inactive) |
| CN1N=C(c2ccncc2)OC1c1cccc(C(F)(F)F)c1 (stereo unspecified) | -63.6% (inactive) | -65.9% (inactive) | -32.8% (inactive) |  | -21.3% (inactive) | 0.75% (inactive) |
